This note sets out measurements from PubChem BioAssay (NCATS).

Records with an inconclusive call do not appear. Calls of active or inactive are those of the source. Calls come from the whole dose curve; as a rule, active = well fitted inhibition curve with a large enough effect; inconclusive = small, poorly fitted or top-dose-only effect; inactive = flat fitted curve, though single readings scatter.

Holding throughout (experiment): qHTS profiling for inhibitors of Plasmodium falciparum proliferation (AID 504749); note: nearly all actives have a fitted effect of over 60% in size
Holding throughout (conditions): P. falciparum in erythrocytes, SYBR Green DNA, 72 h; series mostly up to 28.7 µM
In general terms: In qHTS, concentration-response curves come from the screen itself.

For one experiment, the system named is JCK. An outline of the steps:
(§1)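 Readout was DNA-dye fluorescence from lysed cultures, ex 485/em 535 nm. Parasitized red cells had grown 72 h with compound; data scaled between 0.29 uM artemisinin and DMSO wells and corrected using vehicle-only plates.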

The next experiment relates to N140. The procedure, abridged: as §1
The test system of the next experiment is P93_24. The procedure, abridged: as §1
A further experiment has as its system P94_40. An outline of the steps: as §1
The test system of a further experiment is PAD. An outline of the steps:
as §1

The next experiment has as its system PC15. The procedure, abridged: as §1
For a further experiment, the system named is PC26. The procedure, abridged: as §1
The subject of another experiment is PC49. An outline of the steps: as §1
The subject of the next experiment is SC27B. An outline of the steps:
as §1

In a further experiment the test system is TAB109. The procedure, abridged:
as §1
Potency is the fitted concentration of half-maximal effect.

As to `COc1ccc(C2C(=O)c3ccccc3C2=O)cc1`, the Potency entry in the experiment with JCK, in the experiment with N140, with P93_24, in the experiment on P94_40, with PAD and in the experiment on PC15 was “inactive” each time. Besides, the Potency result in the experiment with PC26, with PC49, with SC27B and in the experiment with TAB109 was “inactive” in each case.

Regarding `CC(=O)Oc1ccc(C(=C2CCCCC2)c2ccc(OC(C)=O)cc2)cc1`, the Potency entry in the experiment with JCK, in the experiment with N140, in the experiment on P93_24, in the experiment on P94_40, with PAD and with PC15 was “inactive” each time. The Potency entry in the experiment on PC26, in the experiment on PC49, with SC27B and in the experiment with TAB109 was “inactive” in each case.

Regarding `Nc1ccc(C(=O)O)cc1`, the Potency result with JCK, in the experiment on N140, in the experiment with P93_24, in the experiment with P94_40, with PAD and in the experiment on PC15 was “inactive” each time. Further, the Potency result in the experiment on PC26, with PC49, in the experiment on SC27B and with TAB109 was “inactive” in each case.

On to `CC(O)C(=O)O` (centres undefined), for which the Potency entry in the experiment with JCK, in the experiment on N140, with P93_24, in the experiment with P94_40, in the experiment with PAD and with PC15 was “inactive” each time. Besides, the Potency entry in the experiment on PC26, with PC49, in the experiment on SC27B and in the experiment on TAB109 was “inactive” in each case.

For the compound `Nc1ccc(C(=O)Nc2ccccc2N)cc1`, the Potency result in the experiment with JCK, in the experiment with N140, with P93_24, with P94_40, in the experiment with PAD and in the experiment with PC15 was “inactive” in each case. The Potency result with PC26, with PC49, with SC27B and with TAB109 was “inactive” each time.

For the compound `COc1cccc2c1C(=O)c1c(O)c3c(c(O)c1C2=O)C[C@@](O)(C(C)=O)C[C@@H]3O[C@H]1C[C@H](N)[C@H](O)[C@H](C)O1`, the Potency is 11.2 µM (active) with JCK; 4.47 µM (active) with N140; 3.98 µM (active) in the experiment on P93_24; 3.55 µM (active) with P94_40; 4.47 µM (active) with PAD; 10 µM (active) in the experiment on PC15. Besides, the Potency was 5.36 µM (active) with PC26, 7.08 µM (active) in the experiment on PC49, 5.01 µM (active) in the experiment with SC27B and 3.55 µM (active) in the experiment on TAB109.

Consider `CN=C(NC#N)NCCSCc1csc(N=C(N)N)n1`, for which the Potency result in the experiment with JCK, in the experiment on N140, with P93_24, with P94_40, with PAD and with PC15 was “inactive” in each case. In addition, the Potency entry with PC26, in the experiment on PC49 and with SC27B was “inactive” throughout.

Turning to `CCCn1c(=O)[nH]c(=O)c2[nH]cnc21`, the Potency result with JCK, in the experiment with N140, in the experiment on P93_24, in the experiment on P94_40, in the experiment with PAD and with PC15 was “inactive” in each case. The Potency result with PC26, in the experiment with PC49, in the experiment with SC27B and in the experiment with TAB109 was “inactive” each time.

For `NCCCC[C@H](N[C@@H](CCc1ccccc1)C(=O)O)C(=O)N1CCC[C@H]1C(=O)O`, the Potency result in the experiment on JCK, in the experiment on N140, in the experiment on P93_24, in the experiment with P94_40, in the experiment on PAD and in the experiment on PC15 was “inactive” each time. Also, the Potency result in the experiment with PC26, in the experiment on PC49, in the experiment on SC27B and in the experiment on TAB109 was “inactive” throughout.

Take `O=c1ccc2ccccc2o1`: the Potency entry with JCK, in the experiment on N140, in the experiment with P93_24, in the experiment on P94_40, with PAD and in the experiment with PC15 was “inactive” in each case. Moreover, the Potency entry in the experiment with PC26, in the experiment on PC49, in the experiment with SC27B and in the experiment on TAB109 was “inactive” throughout.

For the compound `CCCCOc1ccc(OCCCN2CCOCC2)cc1`, the Potency result in the experiment with JCK, with N140, in the experiment on P93_24, in the experiment with P94_40, with PAD and in the experiment with PC15 was “inactive” in each case. The Potency entry in the experiment on PC26, in the experiment on PC49, with SC27B and in the experiment on TAB109 was “inactive” in each case.

Regarding `CCN1CCN(c2cc3c(cc2F)c(=O)c(C(=O)O)cn3C2CC2)CC1`, the Potency result with JCK, in the experiment on N140, in the experiment with P93_24, in the experiment on P94_40, in the experiment with PAD and in the experiment with PC15 was “inactive” throughout. Besides, the Potency result with PC26, in the experiment with PC49, in the experiment with SC27B and with TAB109 was “inactive” in each case.

Turning to `NCCC(O)(P(=O)(O)O)P(=O)(O)O`, the Potency result with JCK, in the experiment with N140, with P93_24, in the experiment with P94_40, in the experiment on PAD and in the experiment on PC15 was “inactive” throughout. For the same compound, the Potency entry with PC26, with PC49, in the experiment with SC27B and in the experiment with TAB109 was “inactive” each time.

Turning to `CCOC(=O)COc1ccc2c(C)c(CCN(CC)CC)c(=O)oc2c1Cl`, the Potency entry with JCK, in the experiment on N140, in the experiment with P93_24, in the experiment on P94_40, with PAD and in the experiment on PC15 was “inactive” each time. Moreover, the Potency result in the experiment with PC26, with PC49, in the experiment with SC27B and in the experiment with TAB109 was “inactive” each time.

With `C[C@]12CC[C@@H]3c4ccc(O)cc4CC[C@H]3[C@@H]1CC[C@@H]2O`, the Potency result in the experiment on JCK, in the experiment with N140, with P93_24, in the experiment with P94_40, with PAD and in the experiment on PC15 was “inactive” each time. Further, the Potency entry in the experiment with PC26, in the experiment on PC49, with SC27B and in the experiment on TAB109 was “inactive” throughout.

Take `C[C@H]1[C@H](NC(=O)/C(=N/OC(C)(C)C(=O)O)c2csc(N)n2)C(=O)N1S(=O)(=O)O` (stereo in doubt): the Potency result with JCK, with N140, in the experiment on P93_24, with P94_40, in the experiment with PAD and in the experiment on PC15 was “inactive” in each case. Besides, the Potency entry in the experiment with PC26, in the experiment with PC49, in the experiment with SC27B and with TAB109 was “inactive” in each case.

As for `COc1cc(OC)cc(OC)c1`, the Potency result with JCK, in the experiment with N140, with P93_24, in the experiment with P94_40, in the experiment on PAD and in the experiment with PC15 was “inactive” throughout. Further, the Potency entry with PC26, in the experiment on PC49, in the experiment on SC27B and with TAB109 was “inactive” in each case.

`CCCCN1CCCC1C(=O)Nc1c(C)cc(C)cc1C` (centres undefined): the Potency entry with JCK, with N140, in the experiment on P93_24, with P94_40, in the experiment on PAD and with PC15 was “inactive” in each case. In addition, the Potency result in the experiment on PC26, in the experiment on PC49, in the experiment with SC27B and with TAB109 was “inactive” in each case.

As for `Cc1cc(O)c(C(C)C)cc1Cl`, the Potency entry in the experiment on JCK, in the experiment on N140, in the experiment with P93_24, with P94_40, in the experiment with PAD and with PC15 was “inactive” each time. In addition, the Potency result in the experiment on PC26, with PC49, in the experiment with SC27B and in the experiment with TAB109 was “inactive” in each case.

For the compound `CCCCCC=CCC=CCCCCCCCC(=O)OCC`, the Potency result in the experiment with JCK, in the experiment on N140, in the experiment with P93_24, in the experiment on P94_40, with PAD and with PC15 was “inactive” throughout. For the same compound, the Potency entry with PC26, in the experiment with PC49, in the experiment on SC27B and in the experiment on TAB109 was “inactive” each time.

Take `O=C(O)c1cc2cc(Cc3cccnc3)ccc2o1`: the Potency entry with JCK, in the experiment with N140, in the experiment on P93_24, in the experiment with P94_40, in the experiment with PAD and in the experiment on PC15 was “inactive” each time. The Potency result with PC26, in the experiment with PC49, in the experiment on SC27B and in the experiment with TAB109 was “inactive” throughout.

`CC(C)(CO)[C@@H](O)C(=O)NCCCO`: the Potency result with JCK, in the experiment with N140, with P93_24, with P94_40, with PAD and in the experiment on PC15 was “inactive” each time. Further, the Potency entry in the experiment on PC26, with PC49, in the experiment on SC27B and in the experiment on TAB109 was “inactive” in each case.
